From the supplement of paper PMC6555819

How the values were obtained:
Assay in all cases: PBM binding z-score (relative to random genomic background probes); higher = stronger binding; sequences stand for … in GC…GCGATTGACAGCGTAGAATGAAGG
[1] = system: RARb homodimer (NR concentration 270 nM)
Outline: (§1)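 Binding z-scores take random background probes as their reference. They come from custom Agilent 4×180K protein-binding microarrays incubated 1 h with ligand-free nuclear receptor dimers, with antibodies against each partner (one per run) detecting binding. Scanned fluorescence was regression-normalized.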

[2] = system: RARg:RXRa (NR concentration 270 nM, RXRa partner concentration 90 nM)
Outline: as §1

[3] = system: RARg homodimer (NR concentration 270 nM)
Outline: as §1

[4] = system: RXRa DBDmut IVT, anti-RXR (DBD mutation: RXRa K156A/R161A, NR concentration 90 nM)
Outline: as §1

[5] = system: RXRa homodimer (NR concentration 180 nM)
Outline: as §1

[6] = system: THRa:RXRa (NR concentration 90 nM, RXRa partner concentration 90 nM)
Outline: as §1

[7] = system: THRa homodimer (NR concentration 90 nM)
Outline: as §1

[8] = system: VDR:RXRa (NR concentration 270 nM, RXRa partner concentration 90 nM)
Outline: as §1

[9] = system: VDR homodimer (NR concentration 270 nM)
Outline: as §1

Sequence | PBM binding z-score [1] | PBM binding z-score [2] | PBM binding z-score [3] | PBM binding z-score [4] | PBM binding z-score [5] | PBM binding z-score [6] | PBM binding z-score [7] | PBM binding z-score [8] | PBM binding z-score [9]
TATCCTAGGTCATGGGCCAGTATACCACGCGAAC | 3.35 | 4.47 | 5.04 | 0.933 | 3.99 | 3.54 | 2.41 | 2.75 | 1.05
CCTCGGAGGACAGAAGGTCAGCGCTGTCCGCTTT | 4.09 | 4.02 | 3.84 | 0.468 | 2.54 | 2.57 | -0.027 | 1.22 | 0.0447
TAGACTAGGTCATGCGGGCCAGTATAGTGTCGGC | 2.66 | 3.38 | 4.13 | 0.0121 | 2.73 | 2.84 | 0.705 | 2.46 | 0.756
CCTTACGGGTCACTGACAGGTTTTAGCATTTGGA | 3.06 | 4.89 | 4.41 | 1.81 | 4.92 | 2.53 | 0.0377 | 3.31 | 1.01
TCTCGGAAGACACGAAGGTCAGAGCTTTCCAGAG | 3.02 | 1.39 | 1.67 | 0.484 | 1.61 | 1.09 | -0.118 | 1.08 | 0.195
CCTATTAGTTGACCATAAGCGCAACCGAAGCTCG | 0.669 | 0.621 | 0.455 | 0.856 | 0.371 | 0.364 | 0.809 | 1.05 | 0.721
TATTGTAGATCAAGCAGGTTAAGAAAGCCTGAGT | 0.00937 | 0.285 | 0.147 | -0.887 | 0.374 | 0.288 | -0.434 | 0.301 | 0.132
TCTATTAGCTGAAGGGCAACCGACGAGTCCGTTT | 0.986 | 0.404 | 0.211 | 0.755 | 0.365 | -0.0875 | -0.551 | 0.475 | 0.695
TCATATAGGAAAAAGGTGAAAGTCGGTGTGGTAA | 1.66 | 0.803 | 0.339 | 1.88 | 1.5 | 1.11 | 0.221 | 1.21 | 0.152
CGAACGAGGGCTTGAGTTGATAGCAAATGCCGAT | -0.757 | -0.238 | -0.288 | 0.344 | -0.152 | -0.359 | -0.618 | -0.282 | -0.163
AGAATGAGGTTATACGTAGATCAAGGAAGAAAGT | 0.606 | 1.96 | 1.11 | 1.82 | 2.3 | 2.04 | 0.406 | 1.33 | 0.854
ATCTCTAGGTAAAACTCAGTTCAGTGAAGAACGC | 0.751 | 0.623 | 0.586 | 0.726 | 0.153 | 1.18 | 0.901 | 1.5 | 2.13
CCTTACGGGTCACTGACAGGTTCTAGCATTTGGA | 3.15 | 4.85 | 4.15 | 1.95 | 4.61 | 2.45 | 0.145 | 3.36 | 1.03
TCTGCTAGGTCAGTTGGTCAGCTCACGAGCTGCC | 2.45 | 2.61 | 3.31 | 0.58 | 1.15 | 1.38 | 0.196 | 0.484 | -0.78
TAGCCTAGGTCATTGAGGGGCCAGTATAGAAAGC | 2.97 | 5.82 | 4.34 | 1.59 | 2.82 | 3.05 | 0.714 | 3.07 | 1.16
CCTAGTTGGCCAGGAGGTCACACACCGGATATGA | 4.01 | 4.27 | 3.43 | 0.6 | 4.51 | 3.54 | 2.38 | 3.63 | 2.16
ACATACAGGTGAGTGAAGGTAACTCAGCTGGACG | 0.773 | 1.2 | 0.903 | 0.0119 | 0.795 | 2.21 | -0.215 | 0.0169 | 0.00472
TATACAGGGCCAAAGGCCAGAGTACGAATGTCGA | 1.12 | 1.16 | 1.47 | -0.775 | 0.74 | -0.149 | -0.814 | 0.13 | 0.291
ACGGACAGGTGATGAAGGTAACTCAGGCTATCAT | 0.711 | 0.496 | 0.813 | 0.19 | 0.31 | 1.02 | 0.438 | 0.367 | 0.327
TCTGCTAGGTCAACGATGGTCAGCTATTCTGCTA | 3.16 | 3.99 | 4.93 | 0.833 | 2.46 | 3.03 | 0.599 | 1.71 | -0.371
CCTAGTTGGTCAGGAGGTCTCACACCGGATATGA | 1.11 | 0.617 | 0.718 | -0.451 | 0.298 | 0.191 | 0.505 | 0.189 | 0.261
TCTTGGAGGACACGAAAGGTCAGAGCTCGACATC | 4.63 | 5.1 | 5.47 | 1.26 | 4.25 | 3.89 | 1.31 | 3.58 | 1.48
ACTATTGGTTGACTTAGGGCAACCGATACGACGC | 0.788 | 0.838 | 0.894 | 0.419 | 0.479 | 1.66 | 0.213 | 0.175 | -0.0545
CATACAGGGTCAGCTAGGCCGGAGTAGGGACGGC | 3 | 4.28 | 4.35 | 1.18 | 3.93 | 2.78 | 0.818 | 3.08 | 0.84
AGAATGAGGTTATACTTAGATCAGGGAAGAAAGT | 0.8 | 1.56 | 1.14 | 1.87 | 1.87 | 1.96 | 0.882 | 1.41 | 0.999
ATCGAAAGGTGGAGGTGAGTATAGAGAAAGGGAA | 1.16 | 0.536 | 0.711 | -0.665 | 0.164 | 0.67 | 0.48 | 0.346 | 0.297

Sequence | PBM binding z-score [1] | PBM binding z-score [2] | PBM binding z-score [3] | PBM binding z-score [4] | PBM binding z-score [5] | PBM binding z-score [6] | PBM binding z-score [7] | PBM binding z-score [8] | PBM binding z-score [9]
TGAATGAGGTAAAAGATCAGGGAACGTGGCGTCG | -0.605 | 0.328 | 0.294 | -0.708 | 0.851 | 1.3 | -0.2 | -0.131 | -0.398
CTACCAAGGTGAACAAGGTCGTTGACTACTATTC | 2.28 | 2.17 | 1.67 | 1.6 | 2.34 | 3.49 | 2 | 6.23 | 2.59
TCTTGTAGATCAAGCAGGTTACGAAAGCCTGAGT | 0.377 | 0.206 | -0.118 | 0.652 | 0.618 | 0.537 | -0.421 | 0.633 | -0.206
CCTCGGAGGACAGAAGGTCAGAGCGGTCCGCTTT | 3.61 | 3.59 | 3.6 | 0.0416 | 1.82 | 2.35 | -0.136 | 1.83 | 0.0325
CATTACGGGTCACTGACAGGTTATAGCATTTGGA | 3.58 | 5.97 | 4.78 | 2.24 | 5.7 | 3.2 | 0.716 | 4 | 1.4
ACTCGGAGGACATAGGTCAGAGCTACGCCAGTGA | 2.6 | 3.03 | 2.28 | 0.527 | 2.26 | 2 | 0.0623 | 1.03 | 0.202
TCTTGTAGATCAACAGGAGCTTAAGAAAGATCGA | -1.46 | 0.118 | -0.187 | -0.0794 | -0.154 | -0.552 | -1.65 | -0.21 | -0.768
ATCTCTAGGTAAAGATAGTTCAGTGACTGCAAAT | 1.33 | 0.534 | 0.542 | 0.648 | -0.00287 | 0.905 | 0.426 | 1.05 | 0.571
ACTCGGAGGACGAAGGTCAGAGCTACGCCAGTGA | 2.86 | 2.9 | 2.48 | 0.315 | 2.01 | 1.64 | -0.396 | 1.15 | 0.109
CTACCAAGTTGAACAAGGTCGTTGATTACTATTC | 1.75 | 0.927 | 0.929 | 2.12 | 1.15 | 2.77 | 1.57 | 5.18 | 3.58
CGTCCAAGGTCAGAGAGGTCAGTGATTGCCGAGT | 5.16 | 6.26 | 7.26 | 3.31 | 5.33 | 4.13 | 3.03 | 7.23 | 5.48
ACTAGTTGGTCAGCTGAGGTCACAAACAATTCGG | 4.02 | 3.8 | 3.86 | 0.835 | 3.71 | 5.04 | 4.45 | 4.24 | 3.58
CTCGAAAGGTCGTGCTCAGGTGTGTATACCAAAC | 2.72 | 4.45 | 3.62 | 2.5 | 4.71 | 3 | 0.4 | 3.31 | 0.893
ACTATTAGTTGAGACGAGGGCAATCGATAGGTTG | 0.955 | 0.898 | 0.973 | 0.801 | 0.517 | 2.22 | -0.15 | 0.793 | 1.06
CCGAGCAGGCCAGGGTCACTCAAGCATTTCGCTT | 2.91 | 3.13 | 2.66 | 0.694 | 3.6 | 2.91 | 1.02 | 2.6 | 1.31
CCTAGTTGGTCAGGAGGTCACACAACGGATATGA | 4.4 | 5.09 | 4.4 | 0.815 | 4.82 | 3.56 | 2.25 | 3.97 | 2.5
TGATTGAGGTTAAAGATCAGGGAACGTGGCGTCG | 1.01 | 2.5 | 1.35 | 0.759 | 3.67 | 2.57 | 0.317 | 1.94 | 0.679
CTTACTGGGCCAAAAAGGTCATTGATGCCGATAA | 4.5 | 4.8 | 4.65 | 1.08 | 5.37 | 3.21 | 0.313 | 4.92 | 2.72
TCTTGTAGATCAGCAGGATAAGAAAGCTGGCCAA | -0.798 | -0.461 | -0.47 | 0.379 | -0.273 | -0.557 | -0.84 | -0.113 | -0.775
GATAGAGGGTCAAGGCCAGAGTACGCGTATTGAT | 3.47 | 4.81 | 4.67 | 1.49 | 4.38 | 2.65 | 0.388 | 3.37 | 1.59
GATACAGGGTCCAGGCCAGAGTACGCGTATTGAT | 0.265 | 0.144 | 0.255 | -0.135 | 0.291 | -0.105 | -0.0572 | -0.0532 | 0.607
CCTAGCTGGTCAAGGTCACACACGCTATAGGTAC | 4.06 | 4.56 | 4.74 | 1.82 | 4.92 | 3.97 | 3.76 | 3.75 | 2.88
AGTCAAAGTTCAGGACGAGGTGACGTAAAGCACG | 3.64 | 5.69 | 5.15 | 3.18 | 3.53 | 3.93 | 1.83 | 3.27 | 2.66
TCTTGTAGAGCAGCAGGTTAAGAAAGCTGGCCAA | -0.584 | -0.394 | -0.758 | -0.623 | -0.14 | -0.0931 | -1.03 | -0.353 | -1.08
TCATATAGGTAAATGCGAGGTGAAAGTCCGATCT | 1.05 | 0.929 | 0.538 | 1.89 | 1.18 | 2.78 | 1.54 | 1.32 | 0.605
GGAACGAGGGCATTCGAGATGATAGCATGGCGAT | 0.609 | 1.13 | 1.65 | 3.05 | 1.02 | 1.44 | -0.487 | 1.45 | 2.01
